Cruzain inh Det: blocks cruzain activity in presence of Triton detergent | 200,000 compounds, 0.43% hits | Potency, µM, hits mostly inhibitors | purified cruzain, Z-FR-AMC fluorescence, 0.01% Triton | P25779; note: nearly all actives have a fitted effect of over 40% in size
Target sequence (P25779 123-467 limits assumed): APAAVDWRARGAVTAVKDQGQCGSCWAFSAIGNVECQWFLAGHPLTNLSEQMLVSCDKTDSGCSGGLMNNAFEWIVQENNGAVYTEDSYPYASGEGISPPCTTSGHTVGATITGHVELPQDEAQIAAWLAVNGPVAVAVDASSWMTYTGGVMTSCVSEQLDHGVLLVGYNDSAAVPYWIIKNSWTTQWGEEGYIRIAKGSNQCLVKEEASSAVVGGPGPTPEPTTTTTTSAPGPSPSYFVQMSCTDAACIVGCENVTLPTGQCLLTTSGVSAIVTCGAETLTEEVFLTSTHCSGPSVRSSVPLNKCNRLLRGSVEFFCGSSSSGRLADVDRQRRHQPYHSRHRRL
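Z-FR-AMC hydrolysis (2 uM substrate) by cruzain (1.5 nM) monitored kinetically at ex 360/em 450 nm after 15 min room-temperature compound exposure; 0.01% Triton X-100, pH 5.5, 5 mM DTT.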
Cruzain noTriton: cruzain (T. cruzi) inhibition without detergent; P25779; purified cruzain, Z-FR-AMC fluorescence, no detergent; Potency, µM, usual class: inhibitors; 200,000 compounds, 2.3% hits; note: nearly all actives have a fitted effect of over 40% in size
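Detergent-free condition (0.00005% Triton X-100) in acetate buffer pH 5.5 with DTT. 1.5 nM enzyme and compound were pre-mixed 15 min, then 2 uM Z-FR-AMC substrate added; reaction progress from fluorescence change between first and third reads (60 s).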
A number is an active result; 0 = inactive; ? = inconclusive. Sampled rows, rich in hits. Any-hit rate of the full collection: about 2.6%. Calls come from the whole dose curve; as a rule, active = well fitted curve in the direction sought with a large enough effect; inconclusive = small, poorly fitted or top-dose-only effect, or another doubt; inactive = no such curve, though single readings can be large; an effect the other way counts as inactive or inconclusive.

SMILES	Cruzain inh Det	Cruzain noTriton
Nc1nonc1C(=O)N/N=C/c1ccc(-c2cccc([N+](=O)[O-])c2)o1	0	0
O=C(CSc1nc2c(sc3ccccc32)c(=O)n1-c1ccccc1)NCc1ccco1	0	?
CNc1ccc(O)cc1	0	0
O=C(Nc1nc(-c2ccccc2)cs1)c1cccc([N+](=O)[O-])c1	0	?
Cc1cc(N2CCCCC2)nc2ccc(NC(=O)c3cccc(Cl)c3)cc12	0	0
Cc1ccc(NC(=O)Cn2c(/C=C/c3ccccc3)nc3ccccc32)cc1C	0	16µM
Cc1cccc(N2CCN(S(=O)(=O)c3cc(C(=O)Nc4ccc(Oc5ccccc5)cc4)ccc3F)CC2C)c1 (stereo not given)	0	0
COC(=O)Cc1c(C)c2ccc(OCC(C)=O)c(C)c2oc1=O	0	0
CCOc1ccc(CN2C(=O)c3ccccc3Sc3ccc(C(=O)NCc4ccco4)cc32)cc1	0	31.6µM
COc1ccc(-c2nnc(-c3cc4ccccc4oc3=O)o2)cc1	0	15.8µM
COc1ccc(S(=O)(=O)c2c(Nc3ccccc3F)sc(C(=O)c3cccc(OC)c3)c2N)cc1	0	13µM
C/C(=N\NC(=O)C(=O)Nc1cccc(Cl)c1)c1ccncc1	0	0
O=c1oc(-c2ccccc2NS(=O)(=O)c2ccccc2)nc2ccccc12	0	0
O=[N+]([O-])c1ccc(N2CCNCC2)cc1NC1CC1	0	0
Cc1cc(N2CCCCC2)nc2ccc(NC(=O)CCC(=O)N3CCN(c4cccc(Cl)c4)CC3)cc12	15.8µM	?
Cc1ccc(-c2csc(NC(=O)c3ccc(S(=O)(=O)N4CCc5ccccc54)cc3)n2)cc1	0	5.01µM
O=C(NCc1ccco1)c1ccccc1NS(=O)(=O)c1cccs1	0	0
COCCCNc1ccnc2c(Cl)cccc12	0	0
CCc1cc2c(=O)nc3n(c2s1)Cc1ccccc1/C3=C(/O)c1ccccc1Cl	0	25µM
CC(C)n1cc(/C=N/NC(=O)COc2cccc3cccnc23)c2ccccc21	0	?
Cc1ccc(Nc2sc(C(=O)c3ccccc3)c(N)c2C(N)=O)cc1	0	0
COc1ccc2cc(/C=N/NC(=O)c3ccc(CN(c4cccc(Cl)c4Cl)S(C)(=O)=O)cc3)c(Cl)nc2c1	0	25µM
CC(C)Oc1ccc(Br)cc1/C=N\NC(N)=S	0.25µM	0.032µM
CCc1ccc2[nH]c3nc(SCC(=O)NNC(=O)c4ccc(C(C)(C)C)cc4)nnc3c2c1	0	3.98µM
COCC(=O)n1nc(-c2ccco2)nc1NCc1ccccc1Cl	0	0
SMILES	Cruzain inh Det	Cruzain noTriton
Cc1ccc(C(=O)CN2/C(=C(\O)c3ccccc3)C(=O)c3ccccc3S2(=O)=O)c(C)c1	0	25µM
COc1ccc(-c2cn3cccnc3n2)cc1F	0	20µM
CCCCCCCC[N+](CCCCCCCC)(CCCCCCCC)CCCCCCCC	0	0
Cc1cccc(NC(=O)CN2C(=O)COc3ccc(S(=O)(=O)Nc4ccccc4)cc32)c1C	0	?
Fc1ccc(CNCc2cccc(Br)c2)cc1	0	0
COc1c(OC(C)=O)ccc(/C=C/c2ccc3cccc(OCc4ccccc4)c3n2)c1[N+](=O)[O-]	0	10µM
C[C@H](O)CON1C(=O)c2ccccc2C1=O	0	0
Fc1ccc(CSc2ncnc3c2oc2ccccc23)cc1	0	0
N#Cc1c(Nc2ccccc2)sc(C(=O)c2ccccc2)c1N	0	0
CCOC(=O)c1[nH]cnc1C(=O)Nc1cccc(N)n1	0	0
CCN1CCCC1Cn1c(-c2ccccc2)nc2c(N3CCOCC3)nc(C)nc21 (stereo not given)	0	0
C[C@@H]1CCC2[C@](C)(CO)[C@@H](O)CC[C@]2(C)[C@]12CCC(CO)(CCO)O2 (stereo not given in full)	0	0
CC(C)n1cc(/C=C2\NC(=O)N(c3cccc(Cl)c3)C2=O)c2ccccc21	0	25µM
CN1CCN(C(=O)c2cnn(-c3ccccc3)c2NC(=O)c2ccccc2F)CC1	0	0
O=c1cc(CSc2nnnn2-c2ccccc2)nc2nc[nH]n12	0	0
CCOC(=O)c1c(NC(=O)C(=O)N/N=C(\C)c2ccc(OC)cc2)sc2c1CCCCC2	0	0
CCOc1ccc(S(=O)(=O)N2CCN(c3ccc(Cl)c(Cl)c3)CC2)c2ccccc12	0	0
C=CCNC(=S)NNC(=O)c1cc(C)nc2ccccc12	0	0
O=C(N/N=C/c1ccccc1Cl)c1[nH]c2ccc(Br)cc2c1-c1ccccc1	0	13µM
O=C(NCc1cccnc1)C(=O)NCC(c1ccco1)N1CCN(c2ccccc2)CC1 (stereo not given)	0	0
CC(=O)OCN(C#N)c1nc(N(C)C)nc(N(C)C)n1	0	0
Cc1cccc(NC(=O)CSc2nc3c(oc4ccccc43)c(=O)n2C(C)C)c1	0	0
COc1ccccc1N1CCN(C2=NS(=O)(=O)c3ccccc32)CC1	0	0
Cc1ccccc1Nc1nc(CSc2nnnn2-c2ccccc2)cs1	0	20µM
CCC(=O)Nc1nonc1-c1nc2ccccc2n1Cc1ccccc1	0	0
SMILES	Cruzain inh Det	Cruzain noTriton
Cc1cc(C)nc(NC(=NCCc2c[nH]c3ccccc23)NC(=O)Nc2ccc(Cl)cc2)n1	0	25µM
COCC(=O)N1CCC2(CC1)CN(C(=O)Nc1ccccc1)C2	0	0
Cc1cc(C)c2nc3s/c(=C/c4ccccc4)c(=O)n3c2c1	0	0
CCCCCn1c(N)c(-c2nc3ccccc3o2)c2c([N+](=O)[O-])nn(C)c(=O)c21	0	?
CCOc1cc2[nH]c(=S)n(CCCN(CC)CC)c(=O)c2cc1OCC	0	0
Cc1ccc(-n2nc(C)c(C3C(C#N)=C(N)Oc4c3c(=O)oc3ccccc43)c2Cl)cc1 (stereo not given)	0	20µM
Cc1cccc(C2=NN(c3ccc(Br)cc3)[C@@H](C(=O)N3CCOC3=O)[C@@H]2c2ccc(F)cc2)c1	0	18µM
CCc1ccc(C(=O)COC(=O)C(CCSC)NC(=O)c2ccccc2)cc1 (stereo not given)	0	0
CC(C)c1nc(-c2ccccc2)c(-c2ccccc2)[nH]1	0	0
O=C(NC1(C(F)(F)F)NC(=O)N(Cc2ccccc2)C1=O)c1cccnc1 (stereo not given)	0	0
Cc1cccc(C2=NN(c3ccccc3)[C@@H](C(=O)N3CCOC3=O)[C@@H]2c2ccc([N+](=O)[O-])cc2)c1	0	?
NC(=O)CC[C@H](NC(=O)c1ccc(F)cc1)C(=O)OCC(=O)Nc1c(F)c(F)c(F)c(F)c1F	28.2µM	12.6µM
O=C(NCc1ccco1)c1ccc2c(c1)N(Cc1ccc(Cl)cc1)C(=O)c1ccccc1S2	0	?
CC(C)c1ccc(NC(=O)COC(=O)[C@H](CCC(N)=O)NC(=O)c2ccc(F)cc2)cc1	?	0
CCOC(=O)N1CCN(c2ncnc3c2oc2nc(C(C)C)c4c(c23)CCC4)CC1	0	0
Cc1cccc(C2=NN(c3ccc(Br)cc3)[C@@H](C(=O)N3CCOC3=O)[C@@H]2c2ccc(Cl)cc2)c1	0	8.9µM
O=C(/C=C/Nc1ccc(S(=O)(=O)Nc2ncccn2)cc1)c1ccc(Cl)c(Cl)c1	0	32µM
O=[N+]([O-])c1ccc2c(c1)OCCOCCOCCOCCOCCOCCO2	0	0
O=C1CC(c2ccco2)c2ccc3ccccc3c2N1 (stereo not given)	0	0
CC(=O)c1cccc(NS(=O)(=O)c2ccc(N/C=C\C(=O)c3ccc(C)cc3)cc2)c1	0	0
CC(=O)NCCNc1nc2c(-c3ccc(C)cc3)nnn2c2ccccc12	0	0
COc1cccc(-n2c(SCC(=O)Nc3cccc(Cl)c3)nc3c(oc4ccccc43)c2=O)c1	0	13µM
CC1=C(C)CS(=O)N(c2ccc(S(N)(=O)=O)cc2)C1 (stereo not given)	16µM	16µM
N=C1S/C(=C\c2ccccc2)C(=O)N1c1ccc(F)cc1	0	25.1µM

Screening results deposited in PubChem BioAssay by National Center for Advancing Translational Sciences (NCATS).
